Test results from PubChem BioAssay (NCATS).
Values joined by “and” are separate entries in the source; they are usually repeats but may differ in a detail not shown here. Identical values can stand only once. Records with an inconclusive call do not appear. Where a call stands in place of a potency, no number is given. Active and inactive are the calls of the source. Calls follow the shape of the dose curve; as a rule, active = well fitted inhibition curve with a large enough effect; inconclusive = small, poorly fitted or top-dose-only effect; inactive = no such curve, though single readings can be large or run the other way.

Experiment: Primary qHTS for inhibitors of nuclear receptor binding SET domain protein 2 (NSD2) in an RCH-ACV wild type WT cells (2C) (AID 1645877); also: nearly all actives have a fitted effect of over 70% in size
Details: RCH-ACV (leukaemia line) NSD2 WT (2C) viability, CellTiter-Glo, 72 h; series mostly up to 44.9 µM
Potency is read from the fitted curve at half-maximal effect.

Row | Compound | Potency | activity change, negative = cell killing
1 | C=C1CC2C(C)(CCC(=O)O)C(C(C)(C)O)CCC2(C)C2C(=O)OC(C)(C(=O)OC)C(=O)C12C (centres undefined) | inactive | –
2 | Cc1ccc(NC(=O)Nc2cc(C(F)(F)F)ccc2F)cc1Nc1ccc2c(c1)NC(=O)/C2=C\c1ccc[nH]1 | 20.5 µM (active) | –
3 | COC(=O)C1=CO[C@@H](O[C@@H]2O[C@H](CO)[C@@H](O)[C@H](O)[C@H]2O)C2C1C(=O)C[C@H]2C (some centres undefined) | inactive | –
4 | COc1cccc(C(=O)N2CCN(C(=O)COc3cccc(C)c3)CC2)c1OC | inactive | –
5 | CNC(=O)c1ccccc1Nc1nc(Nc2ccc3c(c2OC)CCCC(N2CCN(CCO)CC2)C3)ncc1Cl (centres undefined) | 7.28 µM (active) | –
6 | C[C@@H]1O[C@@H](O[C@H]2[C@H](OC(=O)[C@]34CCC(C)(C)C[C@H]3C3=CCC5[C@@]6(C)C[C@H](O)[C@H](O[C@@H]7O[C@H](CO)[C@@H](O)[C@H](O)[C@H]7O)[C@@](C)(CO)C6[C@H](O)C[C@@]5(C)[C@]3(C)CC4)OC[C@H](O)[C@@H]2O)[C@H](O)[C@H](O)[C@H]1O[C@@H]1OC[C@@H](O)[C@H](O[C@@H]2OC[C@](O)(CO)[C@H]2O)[C@H]1O (some centres undefined) | – | -13.7% [at 9.23 µM] (inactive)
7 | CC1OC(OC2C(OC3C(O[C@H]4CC[C@@]5(C)C(CC[C@]6(C)C5C(=O)C=C5C7CC(C)(C)CC(O)[C@]7(C)CC[C@]56C)C4(C)C)OC(C(=O)O)C(O)C3O)OCC(O)C2O)C(O)C(O)C1O (some centres undefined) | – | 0.842% [at 9.23 µM] (inactive)
8 | CN(C)C/C=C/C(=O)Nc1cc2c(Nc3ccc(F)c(Cl)c3)ncnc2cc1OC1CCOC1 (centres undefined) | 2.3 µM (active) | –
9 | COc1cc2c(cc1OC)CC(=O)N(CCCNC[C@H]1Cc3cc(OC)c(OC)cc31)CC2 | inactive | –
10 | COc1ccc(/C=C\C(=O)O)c(O[C@@H]2O[C@H](CO)[C@@H](O)[C@H](O)[C@H]2O)c1 | inactive | –
11 | CC(=O)NC1C(OC(C)(C)C2CCC3(C)C=C(C4CCC5C4(C)CC(O)C4OC(C(C)(C)O)CCC45C)CCC3O2)OC(CO)C(O)C1O (centres undefined) | inactive | –
12 | Cc1cc(OCc2nc(-c3ccccc3Cl)cs2)ccc1OCC(=O)O | inactive | –
13 | C[C@@H]1O[C@@H](O[C@@H]2CO[C@@H](O[C@H]3CC[C@@]4(C)C(CC[C@]5(C)C4CC=C4[C@@H]6CC(C)(C)CC[C@]6(C(=O)O[C@@H]6O[C@H](CO)[C@@H](O)[C@H](O)[C@H]6O)CC[C@]45C)[C@]3(C)CO)[C@H](O)[C@H]2O[C@@H]2O[C@H](CO)[C@@H](O)[C@H](O)[C@H]2O)[C@H](O)[C@H](O)[C@H]1O (some centres undefined) | – | -18.1% [at 9.23 µM] (inactive)
14 | COc1cc(OC)c(/C=C/S(=O)(=O)Cc2ccc(OC)c(NCC(=O)O)c2)c(OC)c1 | 51.5 nM (active) and 46.8 nM (active) | –
15 | C=C(C)C1CC[C@]2(C(=O)O)CC[C@]3(C(=O)O)[C@H](CCC4[C@@]5(C)CC[C@H](O)C(C)(C)C5CC[C@]43C)C12 (some centres undefined) | inactive | –
16 | Cc1ccccc1-n1c([C@H](C)Nc2nc(N)nc3nc[nH]c23)nc2cccc(C)c2c1=O | 0.411 µM (active) | –
17 | CC(=O)O[C@H]1CC(C)(C)CC2[C@@]13[C@H](O)C[C@]1(C)[C@@]2(CCC2[C@@]4(C)CC[C@H](O[C@@H]5OC[C@H](O[C@@H]6O[C@H](CO)[C@@H](O)[C@H](O)[C@H]6O[C@@H]6OC[C@@H](O)[C@H](O)[C@H]6O)[C@H](O)[C@H]5O[C@@H]5O[C@H](CO)[C@@H](O)[C@H](O)[C@H]5O)C(C)(C)C4CC[C@]21C)O[C@@H]3O (some centres undefined) | 1.09 µM (active) | –
18 | O=C(O)CC(=O)OC[C@H]1O[C@@H](Oc2ccc3c(c2)OC[C@H]2c4cc5c(cc4O[C@@H]32)OCO5)[C@H](O)[C@@H](O)[C@@H]1O | inactive | –
19 | CC(=O)OC1C(OC(=O)c2ccccc2)C2C(C)(C)CC(=O)CC2(C)C23CCC(C)(C2)C(O)CC13 (centres undefined) | inactive | –
20 | CN(C)c1ccc2c(c1)OC(N)=C(C#N)C2c1cccc(C(F)(F)F)c1 (centres undefined) | 0.916 µM (active) | –
21 | O=C(Nc1ccc(S(=O)(=O)Nc2ccccc2Cl)c(Cl)c1)c1ccccn1 | inactive | –
22 | COC(=O)C1=CO[C@@H](O[C@@H]2O[C@H](CO)[C@@H](O)[C@H](O)[C@H]2O)[C@H]2[C@@H]1C=C[C@@]21C=C([C@H](C)O)C(=O)O1 | inactive | –
23 | O=C(/C=C/c1ccc(O)cc1)OC1[C@H](O)CC(O)(C(=O)O)C[C@H]1O (some centres undefined) | inactive | –
24 | COc1ccc(CCO[C@@H]2CCCC[C@H]2N2CC[C@@H](O)C2)cc1OC | inactive | –
